High-throughput results (PubChem BioAssay)
USP30 block – inhibitors of human USP30 deubiquitinase; Q70CQ3; purified USP30, Ub-rhodamine cleavage fluorescence; inhibition, % at 25 µM; 47,000 tested, 5.3% active
USP10 inh – blocks human USP10 ubiquitin-rhodamine cleavage. purified USP10, Ub-rhodamine fluorescence, 60 min. 47,000 tested, 1.1% active. AID 1645856. inhibition, % at 20 µM
USP28 inh – inhibitors of human USP28 deubiquitinase. Q96RU2. 47,000 tested, 3% active. inhibition, % at 25 µM. purified USP28, Ub-rhodamine cleavage fluorescence, 30 min
USP17 block – human USP17-like deubiquitinase inhibition; inhibition, % at 50 µM; 47,000 tested, 6.5% active; purified USP17, Ub-rhodamine cleavage fluorescence, 3 h; A8MUK1
USP8 block – human USP8 deubiquitinase inhibition; inhibition, % at 20 µM; 47,000 tested, 4.2% active; purified USP8, Ub-rhodamine cleavage fluorescence, 30 min; P40818
* hit, by the source's call. Compounds with a hit are over-represented: about 13% of the library has one in this group of screens. Rule as the data show it: active = inhibition above about 30%; inactive = the rest.

`CCOc1ccccc1NC(=O)Cn1c(-c2ccc3c(c2)OCO3)cn(-c2ccc(OC)cc2)c1=O` gave USP30 block 27.7, USP10 inh 7.5, USP28 inh 1.1, USP17 block 52.3* and USP8 block -7.9.
N#Cc1cccc(C(=O)Nc2cccc(Oc3ccccc3)c2)c1 was read as USP30 block 4.2, USP10 inh 7.1, USP28 inh 15.6, USP17 block 9.9 and USP8 block 2.1.
Cc1ccc(NCc2cc3c(C(C)(C)C)nn(-c4ccc(Cl)cc4)c3[nH]c2=O)cc1 was read as USP30 block -58.4, USP10 inh 15.2, USP28 inh 22.6, USP17 block 62.5* and USP8 block 83.5*.
For c1ccc(-c2nnc3ccc(SCc4ccccn4)nn23)cc1 the results were USP30 block 24.3, USP10 inh 5.3, USP28 inh 31.3*, USP17 block 0.4 and USP8 block -133.4.
O=C(Cc1cccnc1)Nc1ccc(N2CCN(C3CCCC3)C2=O)nc1 was read as USP30 block -101.0, USP10 inh -2.5, USP28 inh -19.1, USP17 block 2.8 and USP8 block 36.8*.
Screening Oc1ccc(Br)cc1CNc1ccc(F)cc1 returned USP30 block 19.4, USP10 inh 7.5, USP28 inh 60.1*, USP17 block 52.9* and USP8 block 84.6*.
COc1ccc(NC(=O)c2nnc(C(=O)NCCN3CCCCCC3)s2)cc1 was read as USP30 block 51.9*, USP10 inh 9.6, USP28 inh 29.6, USP17 block 46.5* and USP8 block -5.7.
For COc1ccc(NC(=O)c2[nH]nc3c2COc2ccccc2-3)c(OC)c1 the results were USP30 block 10.4, USP10 inh 23.4, USP28 inh 20.8, USP17 block 76.6* and USP8 block 58.5*.
For COc1ccc(NC(=O)c2ccc(S(C)(=O)=O)cc2Cl)cc1 the results were USP30 block -14.2, USP10 inh 1.4, USP28 inh 46.1*, USP17 block 8.7 and USP8 block 4.6.
COc1ccc(C(=O)Nc2ccc3c(c2)C(=O)N(C)c2ccccc2O3)cc1 was read as USP30 block 3.8, USP10 inh 5.1, USP28 inh 70.6*, USP17 block 6.5 and USP8 block 8.3.
For CC(C)C(=O)N1CCC[C@@H]2NC(=O)c3ccccc3OCC/C=C/C[C@@H]21 the results were USP30 block -0.2, USP10 inh 3.0, USP28 inh -4.4, USP17 block -40.3 and USP8 block -0.6.
`CC1CCN(c2cc(-n3cnc(C(=O)N4CCCC(C)C4)c3)ncn2)CC1` (stereo unspecified) gave USP30 block -0.3, USP10 inh 0.6, USP28 inh 62.3*, USP17 block 0.8 and USP8 block -0.7.
`O=C1N[C@H]2OCC[C@H]2[C@H](C2CCN(C(=O)c3ccc(=O)[nH]c3)CC2)N1` gave USP30 block -20.0, USP10 inh 0.8, USP28 inh -6.0, USP17 block -9.5 and USP8 block -46.9.
For CCOC(=O)C(Cc1ccccc1)NC(=O)Cn1nnc(-c2ccccc2)n1 (stereo unspecified) the results were USP30 block 35.1*, USP10 inh 3.8, USP28 inh 14.8, USP17 block 26.8 and USP8 block -11.6.
Screening CN(C)c1cc(-n2cnc(C(=O)NCc3ccc(Cl)cc3)c2)ncn1 returned USP30 block 21.5, USP10 inh 0.2, USP28 inh 8.6, USP17 block 12.5 and USP8 block -10.9.
`Fc1cccc(-n2cc(-c3noc(-c4cccnc4)n3)nn2)c1` gave USP30 block 60.9*, USP10 inh 3.1, USP28 inh 20.9, USP17 block 53.5* and USP8 block 51.9*.
For COC(=O)c1ccc2c(c1)C(=O)c1ccccc1CO2 the results were USP30 block 23.8, USP10 inh 2.9, USP28 inh 31.7*, USP17 block 25.6 and USP8 block 7.0.
COc1ccc(Cl)cc1NC(=O)CSc1nnc(-c2ccoc2C)o1 was read as USP30 block 1.5, USP10 inh 0.9, USP28 inh 3.5, USP17 block -0.1 and USP8 block -1.8.
Screening CCCC(C(=O)Nc1ccccc1)N1Cc2ccccc2C1=O (stereo unspecified) returned USP30 block 14.2, USP10 inh 2.9, USP28 inh 10.2, USP17 block 5.1 and USP8 block 17.4.
Screening COc1ccc(CNC(=O)c2cccn2-c2ncc(C(F)(F)F)cc2Cl)cc1 returned USP30 block 1.2, USP10 inh 1.7, USP28 inh 11.2, USP17 block 6.5 and USP8 block 6.0.
Oc1cc(OCCN2CCCCC2)ccc1-c1[nH]ncc1-c1ccccc1 was read as USP30 block -4.8, USP10 inh -0.2, USP28 inh 3.2, USP17 block 14.7 and USP8 block 66.4*.
For COc1ccc(S(=O)(=O)NCC(C)(C)SCc2ccc(F)cc2)cc1 the results were USP30 block 31.3*, USP10 inh 10.0, USP28 inh 7.5, USP17 block 21.0 and USP8 block 10.3.
For CCOc1ccc(C2CCCN2Cc2nc(N)nc(Nc3ccccc3C)n2)cc1 (stereo unspecified) the results were USP30 block -108.9, USP10 inh -11.1, USP28 inh -26.5, USP17 block -16.3 and USP8 block 22.2.
O=C(c1ccccn1)N1CCC2(CC1)CC1(CO2)Nc2ccccc2-n2cccc21 (stereo unspecified) was read as USP30 block -144.1, USP10 inh -6.8, USP28 inh -18.7, USP17 block 46.0* and USP8 block 76.9*.
`O=C(Nc1ccccc1F)c1cncc(NS(=O)(=O)c2ccccc2)c1` gave USP30 block 3.1, USP10 inh 0.4, USP28 inh 2.1, USP17 block 5.1 and USP8 block 8.3.
Screening Cc1nc(C2CCCN2C(=O)c2ccnn2C)nc2c1CC(=O)N2Cc1ccc(F)cc1 (stereo unspecified) returned USP30 block -201.6, USP10 inh -5.7, USP28 inh -44.9, USP17 block -3.3 and USP8 block 40.3*.
Cc1ncncc1C(=O)N1CCCC(c2ncc(Cc3ccccc3F)o2)C1 (stereo unspecified) was read as USP30 block -8.2, USP10 inh -2.8, USP28 inh -7.1, USP17 block -15.1 and USP8 block -17.1.
For Cn1sc(=O)c2ccccc21 the results were USP30 block 7.1, USP10 inh 1.1, USP28 inh -1.0, USP17 block 0.8 and USP8 block 2.5.
COc1ccc(NC(=O)CSc2cc(N3CCCCC3)ncn2)cc1OC was read as USP30 block 12.5, USP10 inh -2.0, USP28 inh 13.0, USP17 block 0.7 and USP8 block -0.2.
`COc1ccc(-c2nc(SCC(=O)Nc3ccccc3F)n[nH]2)cc1` gave USP30 block 2.3, USP10 inh 6.8, USP28 inh 0.4, USP17 block -0.2 and USP8 block -8.4.
For Cc1sc(C)c(S(=O)(=O)N2CCCC2)c1-c1cc(C(F)(F)F)on1 the results were USP30 block 9.4, USP10 inh -2.7, USP28 inh -4.1, USP17 block 0.3 and USP8 block -8.8.
